The experiment concerns the target 5-hydroxytryptamine receptor 5A (Homo sapiens) (UniProt P47898). In words: activation of human 5-HT5A receptor – cell-based, luminescence, counter-screen for OPRM1-OPRD1 heterodimer agonist project (AID 504905).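 Also: 0% = vehicle-treated cells and 100% = reference agonist response.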 The following applies: HTR5A agonist counterscreen, at 9.3 µM, hits give high values.

The values below come from PubChem BioAssay AID504905 (The Scripps Research Institute Molecular Screening Center, 2011).

Some of the results follow. Values without a mark were called inactive. Active and inactive are the calls of the source. Rule as the data show it: active = activation above about 17%; inactive = the rest.

Sequence of 5-hydroxytryptamine receptor 5A (Homo sapiens) (P47898 whole entry, looked up): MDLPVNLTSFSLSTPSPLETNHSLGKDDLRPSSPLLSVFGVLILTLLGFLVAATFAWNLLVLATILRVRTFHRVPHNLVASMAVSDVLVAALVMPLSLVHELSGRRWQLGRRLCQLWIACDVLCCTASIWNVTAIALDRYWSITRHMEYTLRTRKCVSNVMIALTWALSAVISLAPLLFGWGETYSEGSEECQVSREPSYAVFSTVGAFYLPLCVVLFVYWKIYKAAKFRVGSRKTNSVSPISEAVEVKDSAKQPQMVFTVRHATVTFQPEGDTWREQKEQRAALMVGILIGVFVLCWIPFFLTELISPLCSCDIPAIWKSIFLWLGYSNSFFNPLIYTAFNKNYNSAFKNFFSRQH

With `COc1ccc(-n2nnnc2-c2nc3ccccc3s2)cc1`, the activation is 4.69%. Take `COc1cc(C(=O)OC(C)C(=O)NCC2CCCCC2)cc(NC(=O)c2ccco2)c1OC` (stereo unspecified): the activation was -2.12%.

`C=C(C)COc1ccc(-c2n[nH]c(C)c2-c2ccccc2)c(O)c1`: the activation is 5.34%. The figure for `COc1ccccc1C(CNC(=O)c1ccc(C)c(S(=O)(=O)N2CCCCC2)c1)N(C)C` (stereo unspecified) is 0.79%; for `COc1ccc(C2Nc3ccccc3C(=O)N2c2ccc(F)cc2)cc1Cn1nnc2ccccc21` (stereo unspecified) it is 2.9%. The figure for `CCNS(=O)(=O)c1ccc(NC(=O)Nc2cccc(OC)c2)cc1` is 3.27%. As for `CN(C)C(CNC(=O)c1cc2ccccc2o1)c1ccccc1` (stereo unspecified), the figure is 46.9% (active); as for `Cc1cc(C)cc(C(=O)N(CCc2ccccc2)C2=CC3CCC(C2)N3C)c1` (stereo unspecified), -1.9%.

With `CCc1ccc(C(CNc2nc(C(F)(F)F)nc3ccccc23)N(C)C)cc1` (stereo unspecified), the activation is -2.05%. For `COC(=O)c1ccc(C23CC4(C2)[C@H](CN(Cc2cccnc2)[C@@H]4c2ccccc2)C3c2ccc(Cl)nc2)cc1` (stereo partly specified), the activation was 5.91%.

In the case of `CC(c1cccnc1)N(CCN(C)C)C(=O)Nc1ccc(Cl)c(Cl)c1` (stereo unspecified), the activation was -6.75%. The figure for `CN1C(CC(=O)Nc2ccc(Br)cc2)c2ccccc2CC1(C)C` (stereo unspecified) is 5.83%; for `CC1CCCN(CCOCCOc2ccccc2-c2ccccc2)C1` (stereo unspecified) it is 1.05%; for `CCCC(=O)NC(C)C(c1cccs1)N1CCN(c2ccccc2)CC1` (stereo unspecified) it is -1.26%. Turning to `CN(C)C(CNC(=O)Cc1ccc([N+](=O)[O-])cc1)c1ccccc1` (stereo unspecified), the activation was 1.22%.

Regarding `COc1cccc(/C=N/Nc2cc(C)nc(-c3ccccc3O)n2)c1O`, the activation is 0.01%.

As to `CN(C)CCCN(C(=O)c1ccc(S(=O)(=O)N2CCCc3ccccc32)cc1)c1nc2ccc(F)cc2s1`, the activation was 7.49%. Regarding `Cc1ccc(S(=O)(=O)N(CC(=O)Nc2cccnc2)c2ccc(Br)cc2)cc1`, the activation was 0.5%. The figure for `CN(CC(=O)Nc1ccc(Cl)cc1)C(=O)c1ccc(COc2ccccc2)cc1` is 5.21%; for `COCCCNc1nc2c(-c3cccc(C)c3)nnn2c2ccc(Cl)cc12` it is 8.68%. The figure for `O=C1N/C(=C/c2cccs2)C(=O)N1Cc1ccc(F)cc1` is 27.5% (active).
